Activity calls are given as the source filed them. How the calls were made is not given here.
Target: Pantothenate synthetase (Mycobacterium tuberculosis (strain ATCC 25618 / H37Rv)) (UniProt P9WIL5)
Assay: Coupled enzyme confirmation of inhibitors against recombinant Mtb PanC (AID 375);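 further: 0% = full reaction with vehicle and 100% = no enzyme background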
Details: coupled enzyme assay; at 10 µM, stronger effect = higher value

Chain of Pantothenate synthetase (Mycobacterium tuberculosis (strain ATCC 25618 / H37Rv)) (P9WIL5 whole entry, looked up): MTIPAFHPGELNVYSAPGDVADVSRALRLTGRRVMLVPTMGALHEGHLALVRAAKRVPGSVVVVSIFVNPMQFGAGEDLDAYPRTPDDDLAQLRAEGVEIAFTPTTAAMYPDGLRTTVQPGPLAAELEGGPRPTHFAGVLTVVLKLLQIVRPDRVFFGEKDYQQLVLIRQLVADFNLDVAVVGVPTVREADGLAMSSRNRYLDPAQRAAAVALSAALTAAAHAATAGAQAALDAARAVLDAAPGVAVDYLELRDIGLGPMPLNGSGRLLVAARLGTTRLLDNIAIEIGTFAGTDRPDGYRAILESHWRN

Structure (SMILES) | inhibition
O=C(CSc1nc2cc(Cl)ccc2s1)N1CCN(C(=O)c2ccco2)CC1 | 9% (inactive)
CCOc1ccccc1CN1C(=O)c2ccccc2C1C(=O)NCC1CCCO1 (stereo not drawn) | 11% (inactive)
O=C(NCc1cccnc1)c1ccc(Cl)c(Cl)c1 | 0% (inactive)
Cc1cc(Br)ccc1NC(=O)CCN1C(=O)c2ccncc2C1=O | 0% (inactive)
O=C(Nc1ncnc2sc3c(c12)CCC3)c1ccco1 | 0% (inactive)
COCCCNC(=O)C1CCN(C(=O)Nc2ccc(Cl)cc2)CC1 | 0% (inactive)
COc1ccc(CCN(C)CCCC(C#N)(c2cc(OC)c(OC)c(OC)c2)C(C)C)cc1OC (stereo not drawn) | 0% (inactive)
O=C(O)c1ccccc1S(=O)(=O)NCC(O)COc1ccc(Br)cc1 (stereo not drawn) | 2% (inactive)
OCCNCC(O)Cn1ccc2ccccc21 (stereo not drawn) | 2% (inactive)
CCOC(=O)c1[nH]c(C)c(C(=O)Nc2ccccc2C)c1C | 0% (inactive)
CCC(CO)Nc1ncnc2c1cnn2-c1ccc(Cl)cc1 (stereo not drawn) | 6% (inactive)
CCN(CC)C(=O)COC(=O)c1ccc(O)cc1 | 0% (inactive)
CC(CN1CCOCC1)(NS(=O)(=O)c1ccccc1)c1ccccc1 (stereo not drawn) | 1% (inactive)
CC1CCN(CCc2nc3cc(NS(=O)(=O)c4ccc(F)cc4)ccc3n2C)CC1 | 5% (inactive)
CN(C)CCOC(c1ccccc1)c1ccccc1 | 0% (inactive)
CN=C(Nc1cc(C)nn1-c1ccccc1)c1ccccc1 | 0% (inactive)
O=C(O)C1CC(=O)N(c2ccc(Br)cc2)C1 (stereo not drawn) | 0% (inactive)
CCn1c(SCC(=O)N2CCN(c3ccc(Cl)cc3)CC2)nc2ccccc2c1=O | 0% (inactive)
